This passage reports Potency and outcome results from PubChem BioAssay (Tox21).

Records with an inconclusive call do not appear. The source made the active and inactive calls. Unless noted, calls come from the whole dose curve; as a rule, active = well fitted curve in the direction sought with a large enough effect in the repeat runs; inconclusive = weak or mixed curves; inactive = no such curve, though single readings can be large; an effect the other way counts as inactive or inconclusive.

Test [1] in a line: qHTS assay to identify aromatase inhibitors - cell viability counter screen (AID 743084).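 Note: cells stimulated with testosterone during compound exposure; nearly all actives have a fitted effect of over 55% in size.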
For test [2], the target named is Aryl hydrocarbon receptor (Homo sapiens) (UniProt P35869). Description: qHTS assay to identify small molecule that activate the aryl hydrocarbon receptor (AhR) signaling pathway (AID 743085).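 For activation: HG2L7.5c1 human HepG2 liver cells with stably integrated DRE-driven firefly reporter; series mostly up to about 70 µM.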 Note: nearly all actives have a fitted effect of over 15% in size. Note: potency is the fitted concentration of half-maximal effect. A digest of the protocol:
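24 h compound exposure, 37C, HepG2-derived HG2L7.5c1 cells with DRE-responsive luciferase. Readouts: fluorescence viability, then luminescence at room temperature after 30 min.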
(In general: qHTS replaces the single test concentration by a dilution series.)

Test [3] can be described thus: qHTS assay to identify small molecule that activate the aryl hydrocarbon receptor (AhR) signaling pathway - cell viability counter screen (AID 743086).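 Note: HepG2 liver cells carrying the AhR DRE luciferase reporter; series mostly up to about 70 µM; nearly all actives have a fitted effect of over 45% in size.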 A digest of the protocol:
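HepG2-AhR-luc (HG2L7.5c1) cells, 4000/well, were preincubated 5 h at 37C, exposed to compound in qHTS format for 24 hr at 37C, then given CellTiter-Fluor for 30 min; viability was read as fluorescence in the reporter wells.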

Test [4] concerns the target Peroxisome proliferator-activated receptor gamma (Homo sapiens) (UniProt P37231). In words: qHTS assay to identify small molecule agonists of the peroxisome proliferator-activated receptor gamma (PPARg) signaling pathway (AID 743094; active = well fitted activation curve with a large enough effect in the signal ratio in the repeat runs, not every such curve was filed as active; the % refers to the signal ratio). Summed up: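 Quantitative HTS agonist mode: stable HEK293H line with UAS-beta-lactamase reporter under PPARg control, 17 h compound exposure at 37C, fluorescence after 1 h FRET substrate loading at room temperature.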

Test [5] is described as follows: qHTS assay for small molecule agonists of the antioxidant response element (ARE) signaling pathway (AID 743202; active = well fitted activation curve with a large enough effect in the signal ratio in the repeat runs, not every such curve was filed as active; the % refers to the signal ratio). A digest of the protocol: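 Compounds delivered in DMSO to ARE-bla HepG2 cells (2,000 cells/well, pre-incubated 5 h) and left 16 h at 37 C. LiveBLAzer B/G FRET substrate then added for 2 h at RT before fluorescence reading.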
The nature of test [6]: qHTS assay for small molecule agonists of the antioxidant response element (ARE) signaling pathway - cell viability counter screen (AID 743203; calls by dose curve; note: nearly all actives have a fitted effect of over 55% in size). A digest of the protocol:
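Seeded at 2,000 cells/well, ARE-bla HepG2 cells were incubated 5 hrs before compound addition. After 16 hrs of treatment at 37C with 5% CO2, CellTiter-Glo reagent was added and luminescence read 30 min later.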

Test [7] can be described thus: qHTS assay for small molecule activators of the heat shock response signaling pathway - cell viability counter screen (AID 743209). Note: nearly all actives have a fitted effect of over 50% in size. Summed up:
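First, HSE-bla HeLa cells were seeded at 1500 cells/well and kept overnight at 37 C. Next, compounds were pinned in and incubated 5 h. After the FRET substrate step, CellTiter-Glo was added and luminescence read 30 min later.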

A short description of test [8]: qHTS assay for small molecule activators of the heat shock response signaling pathway (AID 743210; active = well fitted activation curve with a large enough effect in the signal ratio in the repeat runs, with a control signal flat, not every such curve was filed as active; the % refers to the signal ratio;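 note: HeLa cells with beta-lactamase reporter driven by heat shock elements; series mostly up to about 63 µM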). A digest of the protocol: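 Reporter gene assay: HeLa cells stably bearing an HSE-bla construct, compound treatment 5 h at 37 C, LiveBLAzer substrate 2.5 h at RT, fluorescence intensity.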
A short description of test [9]: qHTS assay to identify small molecule agonists of the peroxisome proliferator-activated receptor delta (PPARd) signaling pathway - cell viability counter screen (AID 743211). Note: nearly all actives have a fitted effect of over 55% in size. A digest of the protocol:
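Luminescent ATP viability assay (CellTiter-Glo, 30 min RT) in UAS-bla HEK293H cells carrying the PPAR delta reporter construct, 3000 cells/well, after a 17 h compound treatment at 37 C.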

Test [10] has as its target Peroxisome proliferator-activated receptor delta (Homo sapiens) (UniProt Q03181). Description: qHTS assay to identify small molecule agonists of the peroxisome proliferator-activated receptor delta (PPARd) signaling pathway (AID 743212; calls by dose curve). A digest of the protocol:
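A PPARd-bla HEK293H line with beta-lactamase under an Upstream Activator Sequence is treated with compounds at 37 C. Substrate loading for 2 h at room temperature precedes the fluorescence measurement.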

Test [11] in a line: qHTS assay to identify small molecule antagonists of the peroxisome proliferator-activated receptor delta (PPARd) signaling pathway - cell viability counter screen (AID 743213). Note: nearly all actives have a fitted effect of over 50% in size. Summed up: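 HEK293H cells with the PPARd UAS-bla reporter, co-treated 17 h at 37 C with compounds and L165041 (300 nM final), were lysed with CellTiter-Glo. Luminescence indicated viable cell content.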

Test [12] has as its target Peroxisome proliferator-activated receptor delta (Homo sapiens) (UniProt Q03181). In words: qHTS assay to identify small molecule antagonists of the peroxisome proliferator-activated receptor delta (PPARd) signaling pathway (AID 743215; active = well fitted inhibition curve with a large enough effect in the signal ratio in the repeat runs, not every such curve was filed as active; the % refers to the signal ratio;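 note: cells stimulated with agonist L165041 at 300 nM final during compound exposure; series mostly up to about 62 µM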). A digest of the protocol:
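Inhibition of L165041-driven (300 nM final) PPARd signaling is scored in HEK293H UAS-bla cells. Exposure lasts 17 h at 37 C; beta-lactamase activity is then read by FRET substrate fluorescence after 2 h at room temperature.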

Test [13] in a line: qHTS assay to identify small molecule agonists of the farnesoid-X-receptor (FXR) signaling pathway - cell viability counter screen (AID 743218). Note: nearly all actives have a fitted effect of over 45% in size. Summed up: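 Cytotoxicity counter-screen run in parallel, same wells: FXR-UAS-bla HEK 293T cells dosed 16 h at 37 C, viability read by CellTiter-Glo luminescence after 30 min at room temperature.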
A short description of test [14]: qHTS assay to identify small molecule antagonists of the farnesoid-X-receptor (FXR) signaling pathway - cell viability counter screen (AID 743221; active = well fitted cell-killing curve with a large enough effect in the repeat runs, not every such curve was filed as active; note: nearly all actives have a fitted effect of over 50% in size). Summed up:
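In GeneBLAzer FXR-UAS-bla HEK 293T cells stimulated with 50 uM chenodeoxycholic acid (final), compounds acted for 16 h at 37 C. Viability was assessed afterwards by CellTiter-Glo luminescence.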

Test [15] in a line: qHTS assay to identify small molecule antagonists of the peroxisome proliferator-activated receptor gamma (PPARg) signaling pathway - cell viability counter screen (AID 743194). Note: nearly all actives have a fitted effect of over 55% in size. A digest of the protocol: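 PPARg-UAS-bla HEK293H cells were plated, rested 5 h at 37 C, then treated with compounds plus rosiglitazone (50 nM final) for 17 h at 37 C; viability was then read by CellTiter-Glo luminescence after 30 min at room temperature.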

Test [16] has as its target Peroxisome proliferator-activated receptor gamma (Homo sapiens) (UniProt P37231). In words: qHTS assay to identify small molecule antagonists of the peroxisome proliferator-activated receptor gamma (PPARg) signaling pathway (AID 743191; calls by dose curve; note: series mostly up to about 63 µM; nearly all actives have a fitted effect of over 30% in size). A digest of the protocol:
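GeneBLAzer PPARg UAS-bla HEK293H cells carrying a UAS-driven beta-lactamase reporter were plated at 3000 cells/well, preincubated 5 h at 37C, then given compound for 17 h at 37C; LiveBLAzer B/G FRET substrate was read after 1 h at room temperature.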

For test [17], the target named is Bile acid receptor (Homo sapiens) (UniProt Q96RI1). Description: qHTS assay to identify small molecule antagonists of the farnesoid-X-receptor (FXR) signaling pathway (AID 743217; active = well fitted inhibition curve with a large enough effect in the signal ratio in the repeat runs, not every such curve was filed as active; the % refers to the signal ratio). Summed up:
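Antagonist mode against 50 uM (final) chenodeoxycholic acid stimulation in FXR-bla HEK 293T cells, 16 h at 37 °C. Inhibition detected as reduced beta-lactamase activity via LiveBLAzer B/G FRET fluorescence after 2 h at room temperature.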

For test [18] the target is unchanged. In words: qHTS assay to identify small molecule agonists of the farnesoid-X-receptor (FXR) signaling pathway (AID 743220; active = well fitted activation curve with a large enough effect in the signal ratio in the repeat runs, not every such curve was filed as active; the % refers to the signal ratio). A digest of the protocol:
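Beta-lactamase reporter under UAS control in GeneBLAzer FXR HEK 293T cells (5000/well) measured with LiveBLAzer FRET substrate after 2 h at room temperature. Compound exposure lasted 16 h at 37C.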

Test [19] has as its target Vitamin D3 receptor (Homo sapiens) (UniProt P11473). In words: qHTS assay to identify small molecule agonists of the vitamin D receptor (VDR) signaling pathway (AID 743222; calls by dose curve). A digest of the protocol:
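Quantitative HTS agonist-mode screen: compounds in DMSO were pin-transferred onto VDR-bla cells and incubated 16 h at 37C, 5% CO2. Reporter activity was detected with LiveBLAzer B/G FRET substrate after 2 h at room temperature.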

Test [20] has the same target. In words: qHTS assay to identify small molecule antagonists of the vitamin D receptor (VDR) signaling pathway (AID 743223; active = well fitted inhibition curve with a large enough effect in the signal ratio in the repeat runs, not every such curve was filed as active; the % refers to the signal ratio). Summed up: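 Agonist 1alpha,25-dihydroxyvitamin D3 (3 nM in well) was added with each compound to VDR-bla cells preincubated 4 h. Cells stood 16 h at 37C, then FRET substrate 2 h at room temperature; fluorescence intensity recorded.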

Chain of Peroxisome proliferator-activated receptor delta (Homo sapiens) (Q03181 whole entry, looked up): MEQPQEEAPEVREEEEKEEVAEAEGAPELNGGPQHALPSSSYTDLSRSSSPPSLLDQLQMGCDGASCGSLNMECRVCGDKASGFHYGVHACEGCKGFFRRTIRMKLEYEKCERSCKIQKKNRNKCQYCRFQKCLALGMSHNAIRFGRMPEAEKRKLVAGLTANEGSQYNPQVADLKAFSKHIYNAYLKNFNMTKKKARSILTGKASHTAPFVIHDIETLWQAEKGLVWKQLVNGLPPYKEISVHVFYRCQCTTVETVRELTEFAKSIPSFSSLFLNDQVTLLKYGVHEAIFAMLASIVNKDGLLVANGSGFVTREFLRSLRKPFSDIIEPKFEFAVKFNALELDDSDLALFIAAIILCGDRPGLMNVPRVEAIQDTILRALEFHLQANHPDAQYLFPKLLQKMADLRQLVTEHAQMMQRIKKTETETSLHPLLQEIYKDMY
Chain of Peroxisome proliferator-activated receptor gamma (Homo sapiens) (P37231 whole entry, looked up): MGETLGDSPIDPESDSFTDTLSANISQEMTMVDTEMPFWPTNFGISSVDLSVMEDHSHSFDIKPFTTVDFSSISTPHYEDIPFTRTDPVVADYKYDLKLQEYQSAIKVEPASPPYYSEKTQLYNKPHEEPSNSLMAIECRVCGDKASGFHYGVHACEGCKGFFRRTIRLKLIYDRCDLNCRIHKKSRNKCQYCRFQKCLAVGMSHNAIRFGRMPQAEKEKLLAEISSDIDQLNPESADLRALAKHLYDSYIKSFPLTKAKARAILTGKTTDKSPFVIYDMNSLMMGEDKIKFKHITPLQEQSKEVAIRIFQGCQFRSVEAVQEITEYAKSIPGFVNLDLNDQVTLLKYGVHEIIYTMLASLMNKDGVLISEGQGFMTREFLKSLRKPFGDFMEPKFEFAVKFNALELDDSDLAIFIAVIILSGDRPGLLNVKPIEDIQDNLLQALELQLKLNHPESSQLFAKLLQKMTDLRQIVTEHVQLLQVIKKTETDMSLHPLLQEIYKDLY
Chain of Vitamin D3 receptor (Homo sapiens) (P11473 whole entry, looked up): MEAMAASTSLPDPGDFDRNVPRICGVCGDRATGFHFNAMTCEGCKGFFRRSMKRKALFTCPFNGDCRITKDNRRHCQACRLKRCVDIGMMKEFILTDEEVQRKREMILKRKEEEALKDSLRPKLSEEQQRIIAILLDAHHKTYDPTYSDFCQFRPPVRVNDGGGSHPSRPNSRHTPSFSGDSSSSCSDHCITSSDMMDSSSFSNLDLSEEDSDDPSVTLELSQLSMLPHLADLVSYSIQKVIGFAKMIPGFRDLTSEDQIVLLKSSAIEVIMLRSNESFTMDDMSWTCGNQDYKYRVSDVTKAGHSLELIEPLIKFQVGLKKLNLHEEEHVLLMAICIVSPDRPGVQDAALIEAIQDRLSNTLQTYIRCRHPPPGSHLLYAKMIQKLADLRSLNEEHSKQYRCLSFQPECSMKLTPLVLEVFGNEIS
Chain of Aryl hydrocarbon receptor (Homo sapiens) (P35869 whole entry, looked up): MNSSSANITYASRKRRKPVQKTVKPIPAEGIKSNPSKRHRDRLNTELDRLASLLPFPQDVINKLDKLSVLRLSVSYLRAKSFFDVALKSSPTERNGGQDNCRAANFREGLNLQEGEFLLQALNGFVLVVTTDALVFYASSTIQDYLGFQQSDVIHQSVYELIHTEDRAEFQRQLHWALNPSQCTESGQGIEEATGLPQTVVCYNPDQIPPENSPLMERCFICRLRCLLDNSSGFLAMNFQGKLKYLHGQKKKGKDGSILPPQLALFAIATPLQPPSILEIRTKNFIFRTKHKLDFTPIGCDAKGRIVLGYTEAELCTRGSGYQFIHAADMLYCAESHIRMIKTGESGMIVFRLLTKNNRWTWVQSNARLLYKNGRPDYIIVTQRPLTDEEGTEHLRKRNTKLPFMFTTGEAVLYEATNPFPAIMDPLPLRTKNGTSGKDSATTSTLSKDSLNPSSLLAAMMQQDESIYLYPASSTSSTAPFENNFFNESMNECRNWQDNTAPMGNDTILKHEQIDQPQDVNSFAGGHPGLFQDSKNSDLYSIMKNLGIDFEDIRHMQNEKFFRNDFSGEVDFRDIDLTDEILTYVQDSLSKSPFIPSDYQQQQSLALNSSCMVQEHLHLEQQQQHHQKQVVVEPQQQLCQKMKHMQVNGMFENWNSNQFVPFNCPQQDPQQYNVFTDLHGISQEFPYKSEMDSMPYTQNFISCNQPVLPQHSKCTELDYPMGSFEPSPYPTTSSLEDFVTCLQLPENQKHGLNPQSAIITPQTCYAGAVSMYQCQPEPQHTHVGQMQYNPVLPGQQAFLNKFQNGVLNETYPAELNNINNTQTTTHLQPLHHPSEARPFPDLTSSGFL
Chain of Bile acid receptor (Homo sapiens) (Q96RI1 whole entry, looked up): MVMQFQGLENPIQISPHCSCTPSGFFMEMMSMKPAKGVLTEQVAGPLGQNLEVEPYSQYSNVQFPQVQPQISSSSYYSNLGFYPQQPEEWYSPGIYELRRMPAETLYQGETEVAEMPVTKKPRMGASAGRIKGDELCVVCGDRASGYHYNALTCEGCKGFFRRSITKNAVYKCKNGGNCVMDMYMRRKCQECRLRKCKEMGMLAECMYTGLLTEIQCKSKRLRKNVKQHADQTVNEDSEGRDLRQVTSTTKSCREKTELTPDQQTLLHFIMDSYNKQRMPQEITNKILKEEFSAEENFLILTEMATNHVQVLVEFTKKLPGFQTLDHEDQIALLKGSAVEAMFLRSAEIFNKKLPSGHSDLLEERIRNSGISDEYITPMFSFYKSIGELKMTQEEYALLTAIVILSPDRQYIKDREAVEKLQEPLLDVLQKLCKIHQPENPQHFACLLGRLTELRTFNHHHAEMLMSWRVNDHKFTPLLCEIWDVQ

Regarding `N#CCCCC(C#N)CCC#N` (stereo not drawn), the Potency result in [1], in test [2], in test [3], in test [4], in [5] and in test [6] was “inactive” in each case. The Potency result in [9], in test [10], in test [11], in test [13] and in test [14] was “inactive” each time. Further, the call in test [7], in test [8] and in [12] was inactive.
On to `CC(=O)Oc1cccc2c1C(=O)c1c(OC(C)=O)cc(C(=O)O)cc1C2=O`, for which the Potency entry in test [1], in test [2], in [3], in [4], in [15] and in [6] was “inactive” each time. Besides, in [11], the Potency entry is “inactive”. Besides, the outcome in test [8] was inactive.
Turning to `O=C(O)c1c2ccccc2cc2ccccc12`, the Potency result in test [1], in test [2], in [3], in test [16], in test [15] and in [6] was “inactive” each time. In addition, the Potency result in test [9], in test [11], in [13] and in [14] was “inactive” in each case. In addition, the compound was called inactive in test [7], in test [8], in [12], in test [17], in [18] and in test [19]. Besides, the outcome in test [20] was inactive.
Regarding `O=C(O)c1ccncc1`, the Potency result in test [1], in [2], in test [3], in [4], in test [5] and in test [6] was “inactive” throughout. For the same compound, the Potency result in test [9], in test [10], in test [11], in test [13] and in test [14] was “inactive” in each case. For the same compound, the compound was classed as inactive in [7], in test [8], in [12], in [17], in test [18] and in test [19]. Further, the outcome in test [20] was inactive.
`CCCCC(CC)COCCC#N` (stereo not drawn): the Potency result in test [1], in [2], in test [3], in [4], in [15] and in test [5] was “inactive” each time. Besides, the Potency result in test [6], in [9] and in test [13] was “inactive” each time. The outcome in test [7], in test [8], in test [12] and in test [19] was inactive.
As for `CCCCCCC/C=C/C=O`, the Potency result in [1], in test [2], in test [3], in test [4], in [6] and in test [11] was “inactive” throughout. Further, the Potency entry in test [13] was “inactive”. Besides, the result in test [7], in test [8], in test [19] and in [20] was inactive.
For `O=C(O)c1ccc(O)c(O)c1`, the Potency result in [1], in [2], in test [3], in test [4], in test [5] and in [6] was “inactive” each time. Moreover, the Potency entry in [9], in [10] and in test [13] was “inactive” throughout. Also, the compound was classed as inactive in test [7], in [8] and in test [12].
`C=CCCC`: the Potency entry in test [1], in [2], in test [3], in [15], in test [5] and in test [6] was “inactive” each time. Moreover, the Potency result in [9], in [10], in [11], in test [13] and in test [14] was “inactive” each time. Besides, the compound was classed as inactive in test [7], in test [8], in test [12], in test [19] and in test [20].
Take `CCOc1ccccc1O`: the Potency entry in [1], in test [2], in test [3], in test [4], in [15] and in [6] was “inactive” each time. Besides, the Potency result in test [9], in test [10], in test [11] and in test [13] was “inactive” throughout. Further, the compound was called inactive in [7], in test [8], in test [12], in test [17], in test [18] and in [19].
Regarding `COc1ccc(C(=O)Nc2ccccc2)cc1[N+](=O)[O-]`, the Potency entry in test [1], in test [3], in test [4], in test [15], in test [6] and in test [9] was “inactive” throughout. The Potency entry in test [13] was “inactive”. For the same compound, the Potency in [2] was 30.9 µM (active). Besides, the compound was classed as inactive in test [7], in [8], in test [17] and in test [18].
In the case of `CCOc1ccc(NC(C)=O)cc1N`, the Potency entry in test [1], in test [3], in test [4], in [16], in [15] and in [6] was “inactive” throughout. Further, the Potency result in test [9], in test [10], in [11], in test [13] and in [14] was “inactive” each time. For the same compound, the compound was called inactive in test [7], in [12], in test [19] and in test [20].
On to `CC(=O)CC/C=C(\C)CC/C=C(\C)CC/C=C(\C)CCC=C(C)C`, for which the Potency result in [1], in test [3], in test [4], in [16], in test [15] and in [6] was “inactive” in each case. The Potency result in [10], in [11], in test [13] and in test [14] was “inactive” each time. The call in [7], in [8], in test [12], in test [17], in test [18] and in test [19] was inactive. Moreover, in test [20], the compound was classed as inactive.
In the case of `COC(=O)Cc1cccc2ccccc12`, the Potency result in test [1], in [2], in [4], in [5], in test [6] and in test [10] was “inactive” throughout. In addition, the Potency result in test [11], in test [13] and in test [14] was “inactive” in each case. The result in test [7], in test [8], in [12], in test [19] and in test [20] was inactive.
